PLK1 PBD block = qHTS for Inhibitors of PLK1-PDB (polo-like kinase 1 - polo-box domain): Primary Screen | 360,000 tested, 2.8% active | Serine/threonine-protein kinase PLK1 (Homo sapiens), P53350 | Potency, µM, for inactives: max response, negative = inhibition, most hits filed as inhibitors | Plk1 PBD binding of FITC phosphopeptide, fluorescence polarization | AID 720504, 2013; further: potency means the concentration at half of the fitted maximal effect; series mostly up to about 57 µM; on the % scale 0 is the no-effect control and ±100 the full control effect; nearly all actives have a fitted effect of over 65% in size
Target sequence (P53350 whole entry, looked up, the tested form may be a part): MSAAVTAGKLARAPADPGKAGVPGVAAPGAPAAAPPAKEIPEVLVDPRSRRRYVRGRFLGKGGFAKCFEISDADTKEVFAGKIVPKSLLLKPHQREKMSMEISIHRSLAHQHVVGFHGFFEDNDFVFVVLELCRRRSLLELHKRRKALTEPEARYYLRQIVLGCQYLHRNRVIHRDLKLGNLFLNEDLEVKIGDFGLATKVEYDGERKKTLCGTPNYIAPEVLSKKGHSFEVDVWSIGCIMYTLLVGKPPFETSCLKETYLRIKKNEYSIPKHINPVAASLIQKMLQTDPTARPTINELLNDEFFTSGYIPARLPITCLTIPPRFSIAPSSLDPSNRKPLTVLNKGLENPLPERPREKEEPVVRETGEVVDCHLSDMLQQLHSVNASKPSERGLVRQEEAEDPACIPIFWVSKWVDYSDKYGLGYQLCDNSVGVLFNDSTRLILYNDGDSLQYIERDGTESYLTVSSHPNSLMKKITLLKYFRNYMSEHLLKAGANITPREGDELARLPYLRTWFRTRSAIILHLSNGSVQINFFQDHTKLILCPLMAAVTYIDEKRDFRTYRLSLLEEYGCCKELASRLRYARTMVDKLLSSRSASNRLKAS
JMJD2A Tudor inh = qHTS Assay for Inhibitors of JMJD2A-Tudor Domain; Lysine-specific demethylase 4A (Homo sapiens), O75164; AlphaScreen JMJD2A-Tudor / H3K4me3 peptide binding; Potency, µM (titrated, usually from 114 µM), inactives show at the highest dose activity change, negative = inhibition, hits mostly inhibitors; 390,000 tested, 4.4% active; further: potency means the concentration at half of the fitted maximal effect; on the % scale 0 is the no-effect control and ±100 the full control effect; nearly all actives have a fitted effect of over 50% in size
G9a block = qHTS Assay for Inhibitors of Histone Lysine Methyltransferase G9a; 350,000 tested, 8.8% active; Histone-lysine N-methyltransferase EHMT2 (Homo sapiens), Q96KQ7; AID 504332, 2011; G9a H3K9 monomethylation, AlphaScreen, 2 h; Potency, µM (series often up to 102 µM), for inactives: at the top dose activity, negative = inhibition, hits mostly inhibitors; further: potency means the concentration at half of the fitted maximal effect; on the % scale 0 is the no-effect control and ±100 the full control effect; nearly all actives have a fitted effect of over 75% in size
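AlphaScreen detection with an anti-monomethyl H3K9 antibody quantified product after a 2 h room-temperature reaction containing 500 nM biotinylated H3K9 peptide, 20 µM SAM and 20 nM enzyme, which had been preincubated 15 min with compound.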
HP1b chromo inh = HTS for Inhibitors of HP1-beta Chromodomain Interactions with Methylated Histone Tails. Chromobox protein homolog 1 (Homo sapiens), P83916. AlphaScreen HP1-beta / biotin-H3K9me3 peptide binding. Potency, µM (highest dose often 114 µM), inactives show at the highest dose activity change, negative = inhibition, usual class: inhibitors. 390,000 tested, 0.56% active. AID 540317, 2011; further: potency means the concentration at half of the fitted maximal effect; nearly all actives have a fitted effect of over 70% in size
Target sequence (P83916 whole entry, looked up): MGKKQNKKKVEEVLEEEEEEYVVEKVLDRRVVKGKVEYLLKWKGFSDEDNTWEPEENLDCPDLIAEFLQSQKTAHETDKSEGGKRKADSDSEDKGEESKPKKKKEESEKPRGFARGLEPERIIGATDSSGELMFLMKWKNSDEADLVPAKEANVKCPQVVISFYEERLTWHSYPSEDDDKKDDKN
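AlphaScreen: HP1-beta (50 nM) preformed 30 min with biotin-H3(1-18)K9me3 peptide (50 nM) in PBS pH 7.4, 0.01% Tween-20. Compound added for 30 min at RT, then streptavidin donor/nickel chelate acceptor beads (10 ug/mL) for 30 min.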
PI5P4K alpha inh = qHTS for Inhibitors of phosphatidylinositol 5-phosphate 4-kinase (PI5P4K) | PI5P4Kalpha enzyme, ADP-Glo luminescence, 60 min; stronger effect = lower value | AID 652105, 2013 | max response, % | Phosphatidylinositol 5-phosphate 4-kinase type-2 alpha (Homo sapiens), P48426 | 330,000 tested, 1.2% active; active means max response of -50% or lower; inconclusive means between -30% and -50%; inactive means -30% or higher; further: value at the top dose of about 77 µM; on the % scale 0 is the no-effect control and ±100 the full control effect
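Enzyme plus substrate dispensed, test compounds pinned in, then ATP (5 microM final) added. After 60 min at RT, ADP-Glo reagent 1 for 45 min and reagent 2 for 30 min preceded luminescence imaging.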
BAZ2B block = qHTS Assay for Inhibitors of BAZ2B. AlphaScreen BAZ2B-H3K14Ac peptide displacement. 360,000 tested, 4.4% active. Bromodomain adjacent to zinc finger domain protein 2B (Homo sapiens), Q9UIF8. Potency, µM (doses to about 114 µM), for inactives: at the highest dose activity change, negative = inhibition, actives largely listed as inhibitors; further: potency means the concentration at half of the fitted maximal effect; on the % scale 0 is the no-effect control and ±100 the full control effect; nearly all actives have a fitted effect of over 60% in size
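AlphaScreen luminescence quantifies BAZ2B engagement of H3K14Ac peptide; the protein and biotinylated peptide are both at 50 nM final, buffer PBS pH 7.4 with 0.01% Tween-20, all steps at room temperature.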
The depositor's hits bear a star; ? = inconclusive; . = not tested or not shown; [ ] = remark or other dose. Shown are actives, neighbours in structure and some others; about 12% of the full set was active somewhere. Unless noted, the call rests on the fitted dose curve; in most records, active means well fitted curve in the direction sought with a large enough effect; inconclusive means small, poorly fitted or top-dose-only effect, or another doubt; inactive means no such curve, though single readings can be large; an effect the other way counts as inactive or inconclusive.

SMILES | PLK1 PBD block | JMJD2A Tudor inh | G9a block | HP1b chromo inh | PI5P4K alpha inh | BAZ2B block
Cc1ccc(C)c(N2CCN(S(=O)(=O)c3ccc(C(=O)N(C)C)s3)CC2)c1 | . | -15.6% | -6.4%[12.7 µM] | 12.8% | . | -18.0%
CC(=O)Nc1ccc(SCC(=O)c2cc(C)n(-c3ccccc3F)c2C)cc1 | 18.9µM* | ? | ? | -29.9% | 0.3 | 44.7µM*
CCOC(=O)c1cc2c(ccn2C)n1CC(=O)N(C)C | -1.6% | -15.5% | . | 37.0% | 1.8 | -13.1%
C(=C\c1sc(Nc2ccccc2)n[n+]1-c1ccccc1)/c1ccccc1 | ? | 56.2µM* | . | ? | -5.2 | .
CC(=O)Nc1cccc(-c2ccnc3c2CC(C)(C(=O)Nc2cccc(Oc4ccccc4)c2)O3)c1 (stereo unspecified) | 3.4% | . | . | . | 3.2 | .
O=C1CCCCC1Sc1nnc(Cc2cccs2)n1CCc1ccccc1 (stereo unspecified) | ? | 79.4µM* | -25.0%[59 µM] | -23.3% | -29.7 | -7.9%
COc1cccc(C2/C(=C(/O)c3ccc4c(c3)CC(C)O4)C(=O)C(=O)N2CC2CCCO2)c1 (stereo unspecified) | -12.3% | -21.5% | 22.9%[0.501 µM] | 5.5% | 4.4 | -19.2%
O=C(Cc1ccccc1)Nc1nc(-c2cccc([N+](=O)[O-])c2)cs1 | 30.1% | 0.3% | 11.7%[59 µM] | 42.5% | -1.8 | 10.2%
CCOC(=O)N1CCC(NC(=O)C2=CCN(S(=O)(=O)c3ccccc3)CC2)CC1 | 0.6% | -14.1% | -31.5% | 37.0% | 2.4 | -11.1%
COc1ccc(Cc2nnc(NS(=O)(=O)c3ccc([N+](=O)[O-])cc3)s2)cc1 | 29.9µM* | -33.8% | 39.8µM* | -30.6% | -23.6 | ?
Oc1c(C=NCc2ccccc2)sc2ccccc12 | -13.3% | 89.1µM* | ? | ? | 10.8 | ?
Cc1ccc(S(=O)(=O)NNC(=O)c2ccncc2)cc1[N+](=O)[O-] | -13.6% | 3.98µM* | 50.1µM* | 21.4% | -20.8 | -30.2%
COc1ccc(C2C(C(=O)c3ccco3)=C(O)C(=O)N2CCCn2ccnc2)c(OC)c1 (stereo unspecified) | -19.2% | 28.2µM* | 50.1µM* | 13.1% | 4.1 | 56.2µM*
N#Cc1ccc(C(=O)Nc2nnc(-c3ccccn3)o2)cc1 | -8.3% | ? | 50.1µM* | 16.2% | -14.5 | 8.91µM*
CCn1c(CC(=O)Nc2ccc(F)cc2)nnc1SCC(=O)N1CCOCC1 | 29.9µM* | -20.3% | -38.8% | 15.1%[57 µM] | 0.3 | -11.6%
CCOC(=O)c1sc(N2N=C(C)C(N=Nc3cccc(C)c3)C2=O)nc1C (stereo unspecified) | -8.0% | -25.7%[11.4 µM] | 50.1µM* | -0.8% | ? | -32.9%
Cc1ccc([N+](=O)[O-])c(C)[n+]1C | -3.9% | 14.1µM* | 3.55µM* | ? | 1.9 | ?
CCOc1ccccc1CNC(=O)C1CCN(c2nnc(C)c3c(C)n(-c4ccc(C)cc4)nc23)CC1 | -3.6% | -17.9% | -43.3% | 22.6% | 0.8 | -26.0%
O=C(c1ccncc1)N1CCN(CCc2ccccc2)CC1 | -5.2% | -7.9% | 25.7% | 52.3% | -0.5 | -2.7%
COc1ccc(C(=O)NC(C)c2cccnc2)cc1S(=O)(=O)N(C)Cc1ccccc1 (stereo unspecified) | 3.4% | -23.8% | . | 25.4% | 5.8 | .
COc1ccc(C2C(C(=O)c3ccc(C)o3)=C(O)C(=O)N2c2cc(C)on2)cc1OC (stereo unspecified) | -0.8% | ? | ? | 0.5% | 4.1 | -36.6%
Cc1ccc2c(c1)[nH]c1c(=O)n(CCN3CCNCC3)cnc12 | -8.7% | -17.7% | 44.7µM* | 35.3% | 4.7 | 0.2%
CCOc1ccc(NC(=O)COc2ccc3c(c2)CCC3)cc1OC | -10.8% | -30.8% | ? | -2.2% | 0.0 | -2.6%
CCOc1ccc(OCC)c(NC(=O)CN2CCN(c3cccc(C)c3C)CC2)c1 | 3.7% | 1.58µM* | ? | ? | . | ?
O=C(COC(=O)CSc1ccc2ccccc2c1)NC1CC1 | -5.3% | -4.3% | 50.1µM* | 10.5% | 2.8 | -0.8%
SMILES | PLK1 PBD block | JMJD2A Tudor inh | G9a block | HP1b chromo inh | PI5P4K alpha inh | BAZ2B block
COc1ccc(NC(=O)c2cc(-c3ccccc3)nc3c2cnn3C(C)C)c(OC)c1 | -12.5% | -29.1% | 8.2%[12.7 µM] | 8.7% | 16.7 | -6.6%
O=C(N=Nc1c(O)[nH]c2ccc([N+](=O)[O-])cc12)c1ccccc1Cl | ? | ? | ? | 10.5% | 0.0 | 56.2µM*
C=CCn1c(C(CCCC)CC(O)COCCC)n[nH]c1=S (stereo unspecified) | -1.6% | -3.0% | ? | 43.8% | 0.9 | 13.7%
Nc1cc2c(cc1Cl)-c1ccc(Cl)cc1C2=O | -1.0% | -15.1% | . | 1.7% | -2.1 | .
C=CCn1c(Cc2cccs2)nnc1SCC(=O)Nc1ccc(OC)c(OC)c1 | 2.4% | -11.0% | 22.7%[12.7 µM] | 29.1% | . | 12.0%
CCCS(=O)(=O)c1nc(S(=O)(=O)c2ccc(C)cc2)c(N(C)Cc2ccccc2)s1 | . | 0.0% | -34.2%[59 µM] | 32.7% | . | -2.6%
COc1cccc(-n2nnnc2S(C)(=O)=O)c1 | 7.52µM* | -10.4% | ? | 37.2% | 0.9 | -0.7%
O=C(Cn1c(=O)nc(-c2ccccc2F)c2cc(Cl)ccc21)NCCCc1ccccc1 | . | -3.8% | -1.1%[59 µM] | 30.2% | . | 0.2%
CCOC(=O)C(=O)N1CCC(C(=O)OC)CC1 | 0.1% | 4.9% | 35.5µM* | 8.5% | -2.5 | -37.1%
CNC(=S)N(CCc1c(C)[nH]c2ccc(C)cc12)Cc1cccs1 | 8.9% | ? | 44.7µM* | -4.0% | 8.3 | .
CC(C)[C@H](NC(=O)c1ccccc1)C(=O)OCc1nnc(-c2ccccc2)o1 | 26.7µM* | 22.4µM* | -49.2% | ? | ? | .
CCOC(=O)c1nn(-c2ccccc2)c(=O)c2c(NC(C)=O)scc12 | -9.9% | -11.0% | -46.1% | 23.3% | -3.7 | .
COC(=O)c1csc(C(=O)c2c[nH]c3ccccc23)n1 | . | . | 29.7%[59 µM] | . | . | .
COc1ccc(NC(=O)CSC2=C(C#N)C(c3ccco3)C(C(=O)Nc3nc4ccccc4s3)=C(C)N2)cc1 (stereo unspecified) | -3.3% | -27.6% | . | 44.2% | 3.9 | .
COc1ccc(OC)c(S(=O)(=O)NCCc2sc(-c3ccc(C)cc3)nc2C)c1 | . | -35.8% | -0.5%[59 µM] | 32.8%[57 µM] | . | -18.5%
COc1ccc(C2CC(c3ccccc3)Oc3cc(OC)ccc32)cc1 (stereo unspecified) | . | 39.8µM* | . | ? | . | .
COC(=O)c1ccc(-n2c(C)cc(C(=O)CSc3cccc[n+]3[O-])c2C)cc1 | -0.8% | -24.2% | 50.1µM* | 17.3% | -0.4 | -25.7%

Screening results (PubChem BioAssay)
